In PubChem BioAssay (Tox21) one finds Potency and outcome data, which are given here for 22 compounds.

“And” between values parts separate entries of the source, which are not always exact repeats. Equal entries are not always repeated. Inconclusive results are not listed. The source made the active and inactive calls. Unless noted, calls follow the shape of the dose curve; as a rule, active = well fitted curve in the direction sought with a large enough effect in the repeat runs; inconclusive = weak or mixed curves; inactive = no such curve, though single readings can be large; an effect the other way counts as inactive or inconclusive.

Assay [1] can be described thus: qHTS assay to identify small molecule agonists of the peroxisome proliferator-activated receptor delta (PPARd) signaling pathway - cell viability counter screen (AID 743211). Also: nearly all actives have a fitted effect of over 55% in size. Also: potency is read from the fitted curve at half-maximal effect. Particulars: PPARd-bla HEK293H viability, CellTiter-Glo luminescence, 17 h; series mostly up to 62.6 µM. In a few lines: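 Tox21 library compounds, delivered in DMSO, were incubated 17 h with PPARd-bla HEK293H cells; cytotoxicity was taken from CellTiter-Glo luminescence read 30 min after reagent addition.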
(In qHTS, concentration-response curves come from the screen itself.)

Assay [2] is described as follows: qHTS assay to identify small molecule agonists of the farnesoid-X-receptor (FXR) signaling pathway - cell viability counter screen (AID 743218). Also: nearly all actives have a fitted effect of over 45% in size. Also: potency is read from the fitted curve at half-maximal effect. Particulars: FXR-bla HEK293T viability, CellTiter-Glo luminescence, 16 h; series mostly up to 62.6 µM. In a few lines: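 Quantitative HTS counter screen measuring ATP-based viability via CellTiter-Glo luminescence in HEK 293T cells carrying a UAS-driven beta-lactamase reporter, after 16 h compound exposure at 37 C.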

Assay [3] deals with Vitamin D3 receptor (Homo sapiens) (UniProt P11473). The assay can be described thus: qHTS assay to identify small molecule agonists of the vitamin D receptor (VDR) signaling pathway (AID 743222; calls by dose curve). To be noted: HEK293T VDR-UAS-bla, beta-lactamase FRET ratio, 16 h; series mostly up to 63.5 µM. In a few lines:
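Tox21 cell reporter format: VDR-bla line, 16 h compound exposure in 5% CO2 at 37C, then fluorescence intensity after 2 h with LiveBLAzer B/G FRET substrate.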

Assay [4] shares this target. The assay can be described thus: qHTS assay to identify small molecule antagonists of the vitamin D receptor (VDR) signaling pathway (AID 743223; active = well fitted inhibition curve with a large enough effect in the signal ratio in the repeat runs, not every such curve was filed as active; the % refers to the signal ratio; also: potency is read from the fitted curve at half-maximal effect). To be noted: VDR-UAS-bla HEK293T, beta-lactamase FRET ratio, 16 h; series mostly up to 61 µM. In a few lines: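 Quantitative HTS in VDR-bla reporter cells stimulated with 1alpha,25-dihydroxyvitamin D3, 3 nM final. Compound exposure 16 h, 37C, 5% CO2. Read-out: beta-lactamase FRET substrate fluorescence, 2 h RT.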

Assay [5] deals with Peroxisome proliferator-activated receptor delta (Homo sapiens) (UniProt Q03181). The assay can be described thus: qHTS assay to identify small molecule agonists of the peroxisome proliferator-activated receptor delta (PPARd) signaling pathway (AID 743212; calls by dose curve). To be noted: HEK293H PPARd-UAS-bla, beta-lactamase FRET ratio, 17 h; series mostly up to 62.6 µM. In a few lines: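 Read-out: beta-lactamase FRET fluorescence after 2 h room-temperature incubation with LiveBLAzer B/G substrate. Cells were HEK293H carrying a UAS-bla reporter for PPARd, treated at 37 C with DMSO-dissolved compounds.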

A short description of assay [6]: qHTS assay to identify small molecule antagonists of the peroxisome proliferator-activated receptor delta (PPARd) signaling pathway - cell viability counter screen (AID 743213). Also: nearly all actives have a fitted effect of over 50% in size. Also: potency is read from the fitted curve at half-maximal effect. Particulars: PPARd-bla HEK293H viability, CellTiter-Glo luminescence, 17 h; series mostly up to 62 µM. In a few lines: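 HEK293H cells with the PPARd UAS-bla reporter, co-treated 17 h at 37 C with compounds and L165041 (300 nM final), were lysed with CellTiter-Glo. Luminescence indicated viable cell content.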

For assay [7], the target named is Peroxisome proliferator-activated receptor delta (Homo sapiens) (UniProt Q03181). Description: qHTS assay to identify small molecule antagonists of the peroxisome proliferator-activated receptor delta (PPARd) signaling pathway (AID 743215; active = well fitted inhibition curve with a large enough effect in the signal ratio in the repeat runs, not every such curve was filed as active; the % refers to the signal ratio;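 also: cells stimulated with agonist L165041 at 300 nM final during compound exposure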). To be noted: HEK293H PPARd-UAS-bla, beta-lactamase FRET ratio, antagonist, 17 h; series mostly up to 62 µM. In a few lines:
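Here, a reporter line (HEK293H, beta-lactamase under a UAS) measures PPARd signaling. Compounds are tested against agonist L165041 at 300 nM final concentration over 17 h at 37 C, with fluorescence read after substrate.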

The target in assay [8] is Bile acid receptor (Homo sapiens) (UniProt Q96RI1). The assay can be described thus: qHTS assay to identify small molecule agonists of the farnesoid-X-receptor (FXR) signaling pathway (AID 743220; active = well fitted activation curve with a large enough effect in the signal ratio in the repeat runs, not every such curve was filed as active; the % refers to the signal ratio). Particulars: HEK293T FXR-UAS-bla, beta-lactamase FRET ratio, 16 h; series mostly up to 62.6 µM. In a few lines: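 FXR-UAS-bla HEK 293T cells carrying a UAS-driven beta-lactamase reporter were plated for 5 h at 37C/5% CO2, then exposed to DMSO-dissolved Tox21 10K compounds for 16 h at 37C. A LiveBLAzer B/G FRET substrate was loaded for 2 h at room temperature before fluorescence reading.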

Assay [9] can be described thus: qHTS assay to identify small molecule antagonists of the farnesoid-X-receptor (FXR) signaling pathway - cell viability counter screen (AID 743221; active = well fitted cell-killing curve with a large enough effect in the repeat runs, not every such curve was filed as active; also: nearly all actives have a fitted effect of over 50% in size; also: potency is read from the fitted curve at half-maximal effect). To be noted: FXR-bla HEK293T viability, CellTiter-Glo luminescence, 16 h; series mostly up to 62.6 µM. In a few lines: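 Cytotoxicity is taken from ATP luminescence (CellTiter-Glo, 30 min, room temperature) in FXR-bla HEK 293T cells previously incubated 16 h at 37 C with compound and chenodeoxycholic acid at 50 uM final.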

For assay [10], the target named is Bile acid receptor (Homo sapiens) (UniProt Q96RI1). Description: qHTS assay to identify small molecule antagonists of the farnesoid-X-receptor (FXR) signaling pathway (AID 743217; active = well fitted inhibition curve with a large enough effect in the signal ratio in the repeat runs, not every such curve was filed as active; the % refers to the signal ratio; also: potency is read from the fitted curve at half-maximal effect). To be noted: HEK293T FXR-UAS-bla, beta-lactamase ratio, CDCA-stimulated, 16 h; series mostly up to 62.6 µM. In a few lines:
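Test compounds are pin-transferred onto FXR-bla HEK 293T cells, then chenodeoxycholic acid is added at 50 uM final. After 16 h at 37 °C, LiveBLAzer B/G substrate is applied for 2 h at room temperature and fluorescence read.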

Sequence of Vitamin D3 receptor (Homo sapiens) (P11473 whole entry, looked up): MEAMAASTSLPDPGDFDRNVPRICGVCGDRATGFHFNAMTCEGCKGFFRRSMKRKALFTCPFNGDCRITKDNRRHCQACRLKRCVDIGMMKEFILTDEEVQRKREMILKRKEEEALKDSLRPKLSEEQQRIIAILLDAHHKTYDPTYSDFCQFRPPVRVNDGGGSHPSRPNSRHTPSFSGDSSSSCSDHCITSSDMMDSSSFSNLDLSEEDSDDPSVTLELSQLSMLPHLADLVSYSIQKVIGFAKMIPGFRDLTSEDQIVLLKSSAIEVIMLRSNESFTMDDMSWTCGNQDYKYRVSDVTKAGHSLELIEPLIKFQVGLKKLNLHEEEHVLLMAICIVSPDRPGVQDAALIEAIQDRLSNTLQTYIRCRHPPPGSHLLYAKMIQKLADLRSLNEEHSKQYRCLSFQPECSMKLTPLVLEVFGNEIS
Sequence of Bile acid receptor (Homo sapiens) (Q96RI1 whole entry, looked up): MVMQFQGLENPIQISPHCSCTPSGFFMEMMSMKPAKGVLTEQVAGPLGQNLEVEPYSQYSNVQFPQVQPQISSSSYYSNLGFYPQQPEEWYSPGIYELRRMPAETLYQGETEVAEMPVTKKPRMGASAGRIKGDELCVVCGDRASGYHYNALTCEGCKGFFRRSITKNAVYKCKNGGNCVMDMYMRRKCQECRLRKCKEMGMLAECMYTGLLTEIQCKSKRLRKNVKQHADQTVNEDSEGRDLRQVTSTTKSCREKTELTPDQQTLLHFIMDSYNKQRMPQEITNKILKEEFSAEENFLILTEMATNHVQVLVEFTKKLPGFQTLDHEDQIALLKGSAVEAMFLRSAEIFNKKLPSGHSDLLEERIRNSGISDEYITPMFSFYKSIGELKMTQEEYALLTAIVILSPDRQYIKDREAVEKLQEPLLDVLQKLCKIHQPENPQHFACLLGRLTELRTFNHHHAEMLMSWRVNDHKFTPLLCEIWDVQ
Sequence of Peroxisome proliferator-activated receptor delta (Homo sapiens) (Q03181 whole entry, looked up): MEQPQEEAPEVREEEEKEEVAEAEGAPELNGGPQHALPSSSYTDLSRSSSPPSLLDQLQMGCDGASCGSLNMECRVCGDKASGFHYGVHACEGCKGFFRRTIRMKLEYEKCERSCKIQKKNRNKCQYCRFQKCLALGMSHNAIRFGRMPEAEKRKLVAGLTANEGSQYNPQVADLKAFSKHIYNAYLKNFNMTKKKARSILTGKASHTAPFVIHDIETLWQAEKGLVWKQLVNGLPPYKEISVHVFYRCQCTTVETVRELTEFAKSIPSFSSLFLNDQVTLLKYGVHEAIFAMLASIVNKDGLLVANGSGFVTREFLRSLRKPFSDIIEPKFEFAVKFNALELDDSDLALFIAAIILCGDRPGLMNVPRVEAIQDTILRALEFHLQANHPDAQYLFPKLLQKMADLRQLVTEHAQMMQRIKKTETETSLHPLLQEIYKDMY

With `COc1cc(C[C@@H](C)N)c(OC)cc1Br`, the Potency was 62.8 µM (active) in assay [1] and 31.5 µM (active) in [2].

For the compound `O=S(=O)(Cl)Cl`, the Potency entry in [1], in [2] and in assay [4] was “inactive” throughout. Moreover, the outcome in [3] was inactive.

On to `CCC1(CCC(C)C)C(=O)NC(=O)NC1=O`, for which the result in assay [5] and in assay [8] was inactive. Further, the Potency result in assay [6] and in assay [7] was “inactive” throughout.

For `C[CH2][Hg][S]c1ccccc1C(=O)O`, the Potency in [1] is 871 nM (active) and 2.11 µM (active); in assay [6], 2.19 µM (active) and 1.68 µM (active); in assay [9], 6.92 µM (active) and 4.22 µM (active); in assay [4], 3.38 µM (active).

`CC(C)c1ccc(OP(=O)(Oc2ccc(C(C)C)cc2)Oc2ccc(C(C)C)cc2)cc1`: the Potency in assay [1] is 27.7 µM (active) and 43.7 µM (active) and 27.5 µM (active); in assay [10] it was 22 µM (active). For the same compound, the outcome in [8] and in [3] was inactive. In addition, the Potency result in [4] was “inactive”.

As to `CC1(C)[C@H](C(=O)O[C@H](C#N)c2cccc(Oc3ccccc3)c2)[C@@H]1C=C(Br)Br`, the Potency entry in assay [1], in assay [6] and in assay [9] was “inactive” throughout.

Turning to `CCOC(=O)C1OC1(C)c1ccccc1` (centres undefined), the Potency result in assay [1], in [2] and in assay [9] was “inactive” throughout.

Turning to `COc1cc(CC(C)N)c(OC)cc1Br` (centres undefined), in assay [5], the outcome was inactive. For the same compound, the Potency result in assay [7], in [2] and in [9] was “inactive” each time.

On to `O=C(Cl)OCCOCCOC(=O)Cl`, for which the Potency entry in assay [1] and in [9] was “inactive” in each case. For the same compound, the result in assay [3] was inactive.

Turning to `CC(Oc1cc(Cl)c(Cl)cc1Cl)C(=O)O` (centres undefined), the Potency entry in [1], in assay [7], in [10], in assay [2] and in [9] was “inactive” throughout. In [8], the outcome was inactive.

As to `O=C(O)CCCOc1ccc(Cl)cc1Cl`, the Potency result in assay [1] and in assay [9] was “inactive” in each case. The result in assay [3] was inactive.

For `CC(C)OC(=O)Cc1ccccc1`, the Potency entry in [1], in [9] and in [4] was “inactive” throughout.

Take `O=C(NC(=O)c1cc(F)c(F)cc1Cl)Nc1cc(F)ccc1N1CCC(C(=O)O)CC1`: the outcome in assay [5] and in assay [3] was inactive. Also, the Potency result in assay [6], in [7], in assay [2], in assay [9] and in assay [4] was “inactive” in each case.

`Nc1ccccc1C(=O)OCCc1ccccc1`: the Potency entry in [1], in assay [2], in assay [9] and in [4] was “inactive” throughout. In addition, the outcome in assay [3] was inactive.

Regarding `CN[C@@H](C)[C@H](O)c1ccccc1`, the result in assay [5], in assay [8] and in assay [3] was inactive. Also, the Potency entry in assay [6], in [7], in assay [10], in assay [9] and in assay [4] was “inactive” in each case.

On to `NNCCO`, for which the Potency result in assay [1], in assay [10] and in [9] was “inactive” throughout. Moreover, the outcome in [8] and in assay [3] was inactive.

For the compound `ClCc1ccccc1Cl`, the Potency result in assay [1], in assay [10], in [2] and in assay [9] was “inactive” in each case. The outcome in assay [8] and in assay [3] was inactive.

For the compound `COP(=O)(OC)OC(Br)C(Cl)(Cl)Br` (centres undefined), in assay [5], the result was inactive. The Potency entry in [2], in assay [9] and in [4] was “inactive” in each case.

In the case of `CCC1(C2=NCCN2)Cc2ccccc2O1` (centres undefined), the Potency result in assay [1], in assay [6], in [2], in assay [9] and in [4] was “inactive” each time.

Regarding `CC(Cl)C(=O)O` (centres undefined), the Potency entry in assay [1] is “inactive”. In addition, the result in [3] was inactive.

For the compound `Cc1nc2ccccc2c(=O)n1-c1ccccc1Cl`, the Potency result in [1], in assay [2], in assay [9] and in assay [4] was “inactive” each time. Besides, the outcome in [3] was inactive.

With `CCCCNC(=O)OCC#CI`, the Potency result in [10] and in assay [9] was “inactive” in each case. Moreover, the outcome in [8] was inactive.
